This is an account of results in PubChem BioAssay.

The nature of this experiment: probe aInhba binding on compound microarray – biochemical, small-molecule microarray, 635/667 nm fluorescence, primary screen (AID 1148).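 Also: score merges 667nm spot fluorescence with signal-to-noise for antibody binding to printed compounds.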 The conditions noted are these: higher = more signal.
`CCOC(=O)CCN1C(=O)[C@H]2[C@H]3[C@H](O)[C@H](O)CC(=NOCC=C(C)CCC=C(C)C)[C@H]3CC[C@H]2C1=O` returned a composite z-score of 0.12.

`CCOC(=O)[C@H](Cc1ccccc1)NC(=O)CCC1CC(OC(=O)NCc2cccc3ccccc23)CC2(CCCC(COC(=O)NCCOc3ccccc3)O2)O1` (stereo partly specified) yielded a composite z-score of 0.0667.

In turn, `CCOC(=O)[C@H](CC(C)C)NC(=O)CCC1CC(OC(=O)NCCc2ccc(F)cc2)CC2(CCCC(COC(=O)NCCCN3CCCC3=O)O2)O1` (stereo partly specified) showed a composite z-score of -0.0195.

Consider `CC(=O)OC[C@H]1O[C@H](CC=NOC(C)CN2CCCCc3nc(C)c(C)cc32)C=C[C@@H]1OC(C)=O` (stereo partly specified), for which the composite z-score is -0.137.

In turn, `C#CCCCON=C1[C@H]2CCn3c(=O)n([C@@H](CC)c4ccccc4)c(=O)n3[C@H]2[C@H](O)[C@@H]2O[C@H]12` gave a composite z-score of -0.045.

The molecule `CO[C@H]1C[C@@H]2C[C@H](O)CC(CC(=O)O[C@@H](C=CCC(C)C)C[C@@H]3CC[C@H](C)[C@@H](C1)O3)O2` came in with a composite z-score of -0.0494.

`C=CC[C@@H]1C=C[C@H](ON=C[C@@H](NS(=O)(=O)c2ccc(C)cc2)[C@H](C)C=CCC(=O)OC)[C@@H](CO)O1` returned a composite z-score of 0.138.

For the molecule `CO[C@H]1COC(=O)CCC[C@H](C)[C@@H](OC)COC(=O)CC=C[C@@H]1C`, the composite z-score was -0.128.

In turn, `O=C(NN=C1C[C@@H](O)[C@@H](O)[C@@H]2[C@@H]3C(=O)N(Cc4ccccc4)C(=O)[C@@H]3CC[C@H]12)OCc1ccccc1` displayed a composite z-score of 0.0406.

For `CCOC(=O)[C@H](CC(C)C)NC(=O)CCC1CC(OC(=O)NCCc2ccc(F)cc2)CC2(CCCC(COC(=O)NCc3cccc4ccccc34)O2)O1` (stereo partly specified), the composite z-score is -0.131.

Turning to `CCN1C(=O)[C@H]2[C@H]3[C@H](O)[C@H](O)CC(=NOCC(C)C)[C@H]3CC[C@H]2C1=O`, the composite z-score is -0.0774.

As for `COC(OC)[C@@H](C)[C@H](OC)[C@@H](C)[C@H](OC)c1ccccc1`, the composite z-score is -0.321.

As for `COC(=O)[C@H](C)NC(=O)CCC1CC(OC(=O)NCc2ccc3c(c2)OCO3)CC2(CCCC(COC(=O)NCc3ccccc3)O2)O1` (stereo partly specified), the composite z-score was -0.0136.

Turning to `CO[C@@H](C1CCCCC1)[C@@H](C)[C@H](OCc1cccc(Br)c1)[C@@H](C)CO`, the composite z-score came out at 0.0442.

Molecule `CC(C)CON=C1[C@H]2CCn3c(=O)n(C)c(=O)n3[C@H]2[C@H](O)[C@@H]2O[C@H]12` gave a composite z-score of -0.0405.

`C[C@]12CCC3c4ccc(OCC5CO5)cc4CCC3C1CC[C@@H]2O` (stereo partly specified) returned a composite z-score of 0.0561.

`CO[C@@H]1C=CCC(=O)N[C@@H](C)C(=O)OC[C@@H](OC)[C@H](C)C=CCC(=O)OC[C@H]1C` gave a composite z-score of -0.157.

Regarding `OC[C@H]1O[C@H](C#Cc2ccccc2)C=C[C@@H]1O`, the composite z-score is 0.0227.

Molecule `CC(C)[C@@H](OCc1ccccc1)[C@H](C)C=NO[C@H](C)c1cn([C@@H]2COC[C@H]2O)nn1` came in with a composite z-score of -0.0843.

In the case of `CN1CCc2nc(-c3ccccc3)c(-c3ccccc3)cc2C1`, the composite z-score was -0.176.

As for `O=C1[C@H]2[C@H]3[C@H](O)[C@H](O)CC(=NOC[C@@H](O)COCc4ccco4)[C@@H]3CC[C@H]2C(=O)N1Cc1ccc2c(c1)OCO2`, the composite z-score is -0.218.

With `CCOC(=O)[C@H](CC(C)C)NC(=O)CCC1CC(OC(=O)NCc2ccc3c(c2)OCO3)CC2(CCCC(COC(=O)NCCc3ccccc3OC)O2)O1` (stereo partly specified), the composite z-score is -0.128.

The molecule `C[C@@H]1CC[C@H]2C(=O)OC(CN3C(=O)c4ccccc4C3=O)CN2[C@H]1c1ccc(Br)cc1` (stereo partly specified) registered a composite z-score of -0.045.

`O=C1C=C[C@@H](O)[C@@H]2[C@@H]3C(=O)N(Cc4ccc5c(c4)OCO5)C(=O)[C@@H]3CC[C@@H]12`: the composite z-score was -0.307.

For `COC(=O)[C@H](C)NC(=O)CCC1CC(OC(=O)NCc2cccc3ccccc23)CC2(CCCC(COC(=O)NCCCN3CCCC3=O)O2)O1` (stereo partly specified), the composite z-score is -0.152.

Consider `CO[C@@H]1COC(=O)[C@H](COCc2ccccc2)NC(=O)CC=C[C@@H](C)[C@H](OC)COC(=O)[C@@H](C)NC(=O)CC=C[C@H]1C`, for which the composite z-score was -0.179.

Turning to `CON=C(C)CCN1CCCCc2nc(C)c(C)cc21`, the composite z-score is -0.0131.

`C#CCCCON=C1[C@H]2CCn3c(=O)n(Cc4cc5c(cc4Cl)OCO5)c(=O)n3[C@H]2[C@H](O)[C@@H]2O[C@H]12`: the composite z-score is -0.0375.

In the case of `C[C@H]1CC[C@H]2C(=O)N[C@H](Cc3ccccc3)C(=O)N2[C@@H]1c1ccccc1`, the composite z-score was -0.233.

Turning to `CC(CCN1CCc2nc(-c3ccccc3)c(-c3ccccc3)cc2C1)=NO[C@H](C)c1cn([C@H](CO)Cc2ccccc2)nn1`, the composite z-score is -0.0494.

Molecule `C#CCCCON=C1C[C@@H](O)[C@@H](O)[C@@H]2[C@@H]3C(=O)N(C[C@@H]4CCCO4)C(=O)[C@@H]3CC[C@@H]12` displayed a composite z-score of -0.142.
